HT1080NT lethal: qHTS for induction of synthetic lethality in tumor cells producing 2HG: qHTS for the HT-1080-NT fibrosarcoma cell line. HT-1080-NT fibrosarcoma viability, CellTiter-Glo ATP luminescence, 48 h. Potency, µM (doses to about 46.1 µM), for inactives: at the top dose activity, negative = less viability, most hits filed as cytotoxic. hit rate 1.6% among 360,000. AID 686970, 2013;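 further: NT is the 2HG producing partner of a matched IDH1 knockdown line; potency means the concentration at half of the fitted maximal effect; 0% = DMSO-treated cells and -100% = media-only wells without cells; nearly all actives have a fitted effect of over 55% in size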
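HT-1080-NT; 750 cells/well; 5% FBS RPMI; 48 h compound, 37 degrees C; CellTiter-Glo luminescence; curve fitting and curve-class assignment.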
TDP1 cell CPT: qHTS for Inhibitors of human tyrosyl-DNA phosphodiesterase 1 (TDP1): qHTS in cells in presence of CPT. chicken DT40 Tdp1-/-;hTDP1 cells + 20 nM CPT, ATP luminescence, 48 h. hit rate 12% among 420,000. Potency, µM (top dose mostly 46.2 µM), without a hit: at the top dose activity change, negative = growth inhibition, most hits filed as inhibitors; further: potency means the concentration at half of the fitted maximal effect; nearly all actives have a fitted effect of over 55% in size
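Cell growth measured by CellTiter-Glo luminescence after a minimum 48 h, 37 C compound exposure with 20 nM CPT in Tdp1-knockout DT40 cells stably expressing hTDP1, seeded 400/well; qHTS titration format.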
IL-1B inflam inh: qHTS for Inhibitors of Inflammasome Signaling: IL-1-beta AlphaLISA Primary Screen. activity change, % at 57.5 µM. THP-1 LPS/ATP IL-1B secretion, AlphaLISA, 16 h; active compounds read low. hit rate 4.7% among 360,000; in the data active means activity change below about -50%; inconclusive means mostly about -30% to -49%
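Secreted IL-1B measured by AlphaLISA bead assay after 16 h compound exposure of THP-1 cells; compounds (final up to 57.5 uM) added 1 h before LPS (250 ng/mL) and ATP (1.25 mM) stimulation; lower signal means less secretion.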
DT40 TDP1 no CPT: qHTS for Inhibitors of human tyrosyl-DNA phosphodiesterase 1 (TDP1): qHTS in cells in absence of CPT | DT40 Tdp1-/- hTDP1 cells, no CPT, ATP luminescence, 48 h | Potency, µM (top dose mostly 46.2 µM), inactives show top-dose activity change, negative = growth inhibition, usual class: inhibitors | hit rate 15% among 420,000 | AID 686978, 2013; further: potency means the concentration at half of the fitted maximal effect; nearly all actives have a fitted effect of over 55% in size
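Cells were dispensed at 400 per well, compounds added by pin tool, plates incubated ≥48 hr at 37 °C, then CellTiter-Glo added for 30 min at room temperature before luminescence reading. Line: DT40 Tdp1-/- complemented with hTDP1; camptothecin omitted.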
HT1080 IDH1KD tx: qHTS for induction of synthetic lethality in tumor cells producing 2HG: qHTS for the HT-1080-IDH1KD cell line; HT-1080 IDH1 knockdown viability, ATP luminescence, 48 h; Potency, µM (doses to about 46.1 µM), for inactives: at the top dose activity, negative = toxicity, hits mostly cytotoxic; hit rate 2% among 360,000;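 further: potency means the concentration at half of the fitted maximal effect; 0% = DMSO wells and -100% = cell-free medium wells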
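Luminescent ATP read-out (CellTiter-Glo, 10 min at room temperature) after 48 h compound exposure at 37 °C gave viability of IDH1-knockdown HT-1080 cells. Activity was normalised to DMSO and cell-free wells, then fitted as concentration-response curves.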
Starred values were filed as active, the others as inactive; ? = inconclusive; . = no result given; [ ] = another dose, or the depositor's remark. Shown are actives, neighbours in structure and some others; about 19% of the full set was active somewhere. Unless noted, the call rests on the fitted dose curve; in most records, active means well fitted curve in the direction sought with a large enough effect; inconclusive means small, poorly fitted or top-dose-only effect, or another doubt; inactive means no such curve, though single readings can be large; an effect the other way counts as inactive or inconclusive. Unless noted, on the % scale 0 is the no-effect control and ±100 the full control effect.

SMILES	HT1080NT lethal	TDP1 cell CPT	IL-1B inflam inh	DT40 TDP1 no CPT	HT1080 IDH1KD tx
Cc1ccccc1C(=O)NC(=S)Nc1cccc(NC(=O)C(C)C)c1	-2.3%	-3.7%	-3.4	?	11.9%
CC(C)(C)C(=O)c1c(N)[nH]c(C(=O)c2ccccc2)c1-c1ccc(C(F)(F)F)cc1	2.3%	?	2.4	23.1µM*	-15.2%
CCC(CO)Oc1cc(NC(=O)Cc2ccccc2)c2ncn(C(C)C)c2c1 (centres undefined)	5.3%	-21.5%	-14.3	?	0.0%
CCOc1ccc(Sc2cc(C(=O)NCCc3ccc(OC)c(OC)c3)c3ccccc3n2)cc1	.	3.66µM*	.	5.8µM*	.
O=C(COC(=O)c1nc(Cl)c(Cl)c(Cl)c1Cl)c1ccc[nH]1	0.7%	?	-102.6*	?	-0.7%
O=[N+]([O-])c1ccc(-c2csc(Nc3ccccc3)[n+]2Cc2ccccc2)cc1	-1.1%	20.6µM*	-7.1	20.6µM*	-1.2%
CC(=O)NCCSc1ccc(S(=O)(=O)N2CCCC2)cn1	5.8%	-2.5%	-2.1	-7.0%	5.2%
CN(C)c1ccc(C(=O)N2CCC2(C)C(=O)O)cc1 (centres undefined)	17.4%	1.8%	-2.9	0.5%	0.0%
CN(C(=O)COC(=O)/C=C/c1cccc([N+](=O)[O-])c1)C1CCS(=O)(=O)C1 (centres undefined)	23.1µM*	-11.9%	-9.4	0.3%	16.4µM*
c1csc(CN2CCOCC2)c1	-2.0%	-1.9%	-10.9	-2.2%	3.2%
CCOC(=O)N1CCC(NC(=O)C2CCCN(Cc3nc(-c4cccc(C)c4)oc3C)C2)CC1 (centres undefined)	?	5.8µM*	-27.0	2.59µM*	?
COc1ccc(OC)c(NS(=O)(=O)c2ccc(-c3cc(C)no3)s2)c1	.	1.3µM*	.	0.581µM*	.
Cc1cc(C)cc(NC(=O)Cc2csc(COc3cccc(C)c3)n2)c1	.	-19.8%	.	-20.1%	.
CCOc1cc(NC(=O)C2CCCCC2)c(OCC)cc1NC(=O)c1ccccn1	6.4%	3.66µM*	12.9	1.64µM*	11.7%
Cc1ccc(N2C(N)=C(C#N)C(c3cccnc3)C3=C2CCCC3=O)cc1 (centres undefined)	3.2%	?	28.3	?	-1.2%
CN(C)c1ccc(C=C(c2nnnn2-c2ccccc2)c2nnnn2-c2ccccc2)cc1	7.1%	20.6µM*	-13.9	16.4µM*	4.6%
CCS(=O)(=O)c1ncc(Cl)c(C(=O)Nc2ccc(S(=O)(=O)N3CCCC(C)C3)cc2)n1 (centres undefined)	2.59µM*	0.92µM*	-104.4*	2.31µM*	4.61µM*
Cc1sc2ncn(CC(=O)NC3CCCCC3)c(=O)c2c1C	-1.6%	-16.3%	-2.7	?	-7.8%
Cc1ccccc1P(=O)(c1ccccc1)c1ccccc1C	-0.1%	?	3.7	18.4µM*	-20.4%
COc1ccc2nc(N(Cc3cccnc3)C(=O)c3ccc4c(c3)OCCO4)sc2c1	.	-29.2%	.	?	.
Cc1ccc(S(=O)(=O)c2c(C)c(C)c(C)[nH]c2=O)cc1	11.6%	-25.7%	13.4	13.2%	4.9%
NNC(=O)CCCCCCCCCCOCCCCO	-18.2%	-21.4%	15.8	13µM*	-21.8%
COc1ccc(C(O)(C(C)C)C(CN2CCOCC2)c2ccc(Cl)cc2)cc1 (centres undefined)	-19.9%	?	-17.1	18.4µM*	7.4%
O=C(CSCC(=O)c1ccc([N+](=O)[O-])cc1)c1ccc([N+](=O)[O-])cc1	-2.6%	20.6µM*	9.0	?	0.0%
CCOc1cc(C(=O)Nc2ccc(-c3nc4cc(C)ccc4o3)cc2)cc(OCC)c1OCC	.	11.6µM*	.	9.2µM*	.
SMILES	HT1080NT lethal	TDP1 cell CPT	IL-1B inflam inh	DT40 TDP1 no CPT	HT1080 IDH1KD tx
COc1cc(NC(=O)C2=C(N3CCOCC3)/C(=C/c3ccc(Cl)cc3)CC2)cc(OC)c1OC	-26.0%	6.51µM*	8.3	7.31µM*	-21.4%
CCOC(=O)C1(Cc2ccccc2C(F)(F)F)CCN(C2CCN(C(C)C)CC2)CC1	?	23.1µM*	12.6	23.1µM*	14.6µM*
O=C(NCCN1CCOCC1)c1ccc(CSc2nc3ccncc3n2Cc2ccc(F)cc2)cc1	-10.0%	-17.8%	-18.0	?	-0.9%
O=C(Nc1ccc(-c2csc(-c3ccccc3)n2)cc1)c1ccccc1Cl	-25.4%	20.6µM*	-11.0	?	-4.7%
Cc1ccc(S(=O)(=O)N(Cc2cc3ccccc3[nH]c2=O)c2cccc(C)c2)cc1	4.3%	10.3µM*	18.4	7.31µM*	8.8%
CC(=O)c1ccc(N2CCCCC2)c(F)c1	13.3%	1.4%	-21.5	-21.5%	25.2%
Cc1onc(-c2ccccc2Cl)c1C(=O)NC1C(=O)N2C1SC(C)(C)C2C(=O)O (centres undefined)	.	-2.1%	.	-6.9%	.
CCn1c(Cn2nnc(-c3ccccc3)n2)nnc1SCc1ccc(Cl)c(Cl)c1	?	20.6µM*	-0.7	23.1µM*	?
Cc1cc(-c2ccnc(-n3ncc(C(=O)NCC(C)(C)N4CCOCC4)c3C)n2)c(C)s1	.	3.6%[9.04 µM]	.	-8.8%	.
COC(=O)c1ccc(C(=O)OC)c(NC(=O)CN2CCN(c3ccccc3)CC2)c1	16.1%	?	28.7	-26.3%	4.5%

Screening results from PubChem BioAssay.
